Values joined by “and” are separate entries in the source; they are usually repeats but may differ in a detail not shown here. Identical values can stand only once. Hit rate of the full screen: of about 5,500 compounds, about 2,000 (36%) were called active. About 18% were inconclusive and are not listed. Rule as the data show it: active = normalized growth mostly below about 0.91 (no sharp cut-off); inconclusive = no clear call, values can overlap the other calls; inactive = mostly above about 0.92. The list shows a part of the results.
Test: chemical genetic growth profiling, strain panel (AID 1159580);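 also: tested at 20 µM; growth read once vehicle control cultures reached saturation at 30 °C; 1 = growth at the plate median or of vehicle wells; lower values mean less growth of the strain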
Settings: S. cerevisiae deletion strains, growth OD

Measured: normalized growth

CC(=O)C1CCC2C3CCC4C[C@H](O)CCC4(C)C3C[C@H](O)C12C (some centres not stated)
inactive: locus YAL013W, strain DEP1, active compounds read low 1.03 | locus YAL021C, strain ccr4, active compounds read low 0.96 | locus YAL026C, strain drs2, active compounds read low 0.984 | locus YAL030W, strain snc1, active compounds read low 0.971 | locus YBL061C, strain skt5, active compounds read low 0.989 | locus YBR009C, strain hhf1, active compounds read low 0.963 | locus YBR021W, strain FUR4, active compounds read low 1.02 | locus YBR023C, strain chs3, active compounds read low 0.989 | locus YBR171W, strain sec66, active compounds read low 0.961 | locus YBR229C, strain ROT2, active compounds read low 1.03 | locus YBR231C, strain swc5, active compounds read low 0.993 | locus YBR279W, strain paf1, active compounds read low 0.98 | locus YCL011C, strain gbp2, active compounds read low 0.957 | locus YCL016C, strain dcc1, active compounds read low 0.97 | locus YCL029C, strain bik1, active compounds read low 1 | locus YCL069W, strain vba3, active compounds read low 0.968 | locus YCR088W, strain abp1, active compounds read low 0.972 | locus YDL005C, strain med2, active compounds read low 0.971 | locus YDL035C, strain GPR1, active compounds read low 1.09 | locus YDL040C, strain nat1, active compounds read low 0.982 | locus YDL074C, strain BRE1, active compounds read low 1.16 | locus YDL101C, strain DUN1, active compounds read low 1.02 | locus YDL134C, strain PPH21, active compounds read low 1.05 | locus YDL185W, strain tfp1, active compounds read low 0.999 | locus YDL192W, strain arf1, active compounds read low 1.02 | locus YDR001C, strain nth1, active compounds read low 0.956 | locus YDR069C, strain doa4, active compounds read low 0.945 | locus YDR101C, strain arx1, active compounds read low 1.01 | locus YDR137W, strain rgp1, active compounds read low 0.966 | locus YDR150W, strain NUM1, active compounds read low 1.04 | locus YDR159W, strain sac3, active compounds read low 0.982 | locus YDR162C, strain NBP2, active compounds read low 1.04 | locus YDR195W, strain ref2 0.956 | locus YDR297W, strain sur2, active compounds read low 0.976 | locus YDR318W, strain mcm21, active compounds read low 1.02 | locus YDR334W, strain swr1, active compounds read low 0.962 | locus YDR335W, strain msn5, active compounds read low 0.982 | locus YDR388W, active compounds read low 1.01 | locus YDR392W, strain spt3, active compounds read low 0.978 | locus YDR502C, strain sam2, active compounds read low 1.01 | locus YEL003W, strain gim4, active compounds read low 0.979 | locus YEL037C, strain rad23, active compounds read low 0.972 | locus YEL061C, strain CIN8 (second series), active compounds read low 0.973 | locus YEL061C, strain CIN8, active compounds read low 1.03 | locus YER015W, strain faa2, active compounds read low 0.968 | locus YER016W, strain bim1, active compounds read low 0.971 | locus YER110C, active compounds read low 0.987 | locus YER111C, strain swi4, active compounds read low 0.978 | locus YER155C, strain BEM2 (second series), active compounds read low 0.979 | locus YER155C, strain BEM2, active compounds read low 1.02 | locus YER167W, strain BCK2, active compounds read low 1.02 | locus YFR010W, strain ubp6, active compounds read low 0.975 | locus YGL078C, strain dbp3, active compounds read low 0.995 | locus YGL086W, strain mad1, active compounds read low 1.01 | locus YGL167C, strain pmr1, active compounds read low 0.96 | locus YGL173C, strain kem1, active compounds read low 0.965 | locus YGL227W, strain vid30, active compounds read low 0.972 | locus YGL240W, strain doc1, active compounds read low 0.984 | locus YGL248W, strain PDE1, active compounds read low 1.08 | locus YGL253W, strain hxk2, active compounds read low 0.963 | locus YGR078C, strain PAC10, active compounds read low 1.07 | locus YGR135W, strain pre9, active compounds read low 0.998 | locus YGR252W, strain gcn5, active compounds read low 1.06 | locus YHR013C, strain ard1, active compounds read low 0.942 | locus YHR027C, strain rpn1, active compounds read low 0.971 | locus YHR030C, strain SLT2, active compounds read low 1.01 | locus YHR079C, strain IRE1 (second series), active compounds read low 1.01 | locus YHR079C, strain IRE1, active compounds read low 1.02 | locus YHR094C, strain hxt1, active compounds read low 1 | locus YHR129C, strain ARP1, active compounds read low 1.04 | locus YHR142W, strain chs7, active compounds read low 0.953 | locus YHR200W, strain rpn10, active compounds read low 1.01 | locus YIL066C, strain RNR3, active compounds read low 1.04 | locus YIL073C, strain SPO22, active compounds read low 1.12 | locus YIL125W, strain kgd1, active compounds read low 1.01 | locus YIR030C, strain dcg1, active compounds read low 1.01 | locus YJL092W, strain hpr5, active compounds read low 0.964 | locus YJL095W, strain BCK1 (second series), active compounds read low 0.961 | locus YJL095W, strain BCK1, active compounds read low 1.07 and 1.01 | locus YJL115W, strain asf1, active compounds read low 0.963 | locus YJL129C, strain trk1, active compounds read low 0.968 | locus YJL134W, strain LCB3, active compounds read low 1.01 | locus YJL154C, strain vps35, active compounds read low 0.968 | locus YJL164C, strain tpk1, active compounds read low 0.96 | locus YJL166W, strain qcr8, active compounds read low 0.975 | locus YJL168C, strain set2, active compounds read low 0.987 | locus YJL187C, strain SWE1 (second series), active compounds read low 1.04
